Pol eta inh: blocks human DNA polymerase eta activity. Q9Y253. recombinant Pol eta, fluorescent DNA replication assay. Potency, µM (titrated, usually from 114 µM), for the others: top-dose activity change, negative = inhibition, actives largely listed as inhibitors. hit rate 1.2% among 390,000. AID 588591; further: potency means the concentration at half of the fitted maximal effect; on the % scale 0 is the no-effect control and ±100 the full control effect
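Pol eta at 10 nM preincubated with compounds 15 min at room temperature; reaction started with fluorescent substrate (50 nM final) and read kinetically at 0 and 10 min.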
PI5P4Ka inh: blocks human PI5P4K alpha kinase activity; PI5P4Kalpha enzyme, ADP-Glo luminescence, 60 min; active compounds read low; AID 652105; hit rate 1.2% among 330,000; max response, %; P48426; active means max response of -50% or lower; inconclusive means between -30% and -50%; inactive means -30% or higher; further: value at the top dose of about 77 µM; on the % scale 0 is the no-effect control and ±100 the full control effect
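ADP-Glo luminescence end-point after a 60 min room-temperature kinase reaction. PI5P4Kalpha and substrate in HEPES pH 7.4 buffer with EGTA, 0.1% CHAPS and 5% DMSO; ATP at 5 microM final.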
ALOX12 inh: inhibitors of human 12S-lipoxygenase ALOX12; Potency, µM (doses to about 108 µM), inactives show top-dose activity change, negative = inhibition, usual class: inhibitors; purified 12hLO, xylenol orange hydroperoxide absorbance; P18054; hit rate 1.1% among 580,000; further: potency means the concentration at half of the fitted maximal effect; on the % scale 0 is the no-effect control and ±100 the full control effect
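Purified human 12hLO (150 nM final) in 25 mM Hepes, 0.01% Triton X-100, pH 7.0 was preincubated 15 min at room temperature with compound. Then 40 uM arachidonic acid was added, 30 min. Hydroperoxide was read by Fe-XO absorbance ratio 573/405 nm.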
Pol iota inh: DNA polymerase iota (human) inhibition. Potency, µM (doses to about 115 µM), inactives show at the top dose activity, negative = inhibition, most hits filed as inhibitors. hit rate 1% among 390,000. Pol iota fluorescent replication assay, 10 min. Q9UNA4. AID 588590; further: potency means the concentration at half of the fitted maximal effect
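Pol iota at 10 nM preincubated 15 min with compounds at room temperature; reaction started with fluorescent substrate, 50 nM final. Fluorescence read kinetically at 0 and 10 min; buffer-only wells as negative control.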
Pol beta inh: blocks human DNA polymerase beta activity; P06746; Pol beta primer extension/strand displacement, fluorescence kinetic; Potency, µM (doses to about 114 µM), inactives show top-dose activity change, negative = inhibition, usual class: inhibitors; hit rate 1.3% among 340,000; further: potency means the concentration at half of the fitted maximal effect; on the % scale 0 is the no-effect control and ±100 the full control effect
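Homogeneous kinetic assay of primer extension and strand displacement by 10 nM Pol beta, preincubated 15 min at room temperature with compound before 50 nM substrate (final) was added. Read at 0 and 10 min; four-parameter Hill fit.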
Pol kappa inh: blocks human DNA polymerase kappa activity; Q9UBT6; purified Pol kappa, fluorescent DNA synthesis assay, 10 min; Potency, µM (highest dose often 107 µM), for inactives: top-dose activity, negative = inhibition, hits mostly inhibitors; hit rate 0.53% among 400,000; AID 588579; further: potency means the concentration at half of the fitted maximal effect; on the % scale 0 is the no-effect control and ±100 the full control effect
Target sequence (Q9UBT6 whole entry, looked up): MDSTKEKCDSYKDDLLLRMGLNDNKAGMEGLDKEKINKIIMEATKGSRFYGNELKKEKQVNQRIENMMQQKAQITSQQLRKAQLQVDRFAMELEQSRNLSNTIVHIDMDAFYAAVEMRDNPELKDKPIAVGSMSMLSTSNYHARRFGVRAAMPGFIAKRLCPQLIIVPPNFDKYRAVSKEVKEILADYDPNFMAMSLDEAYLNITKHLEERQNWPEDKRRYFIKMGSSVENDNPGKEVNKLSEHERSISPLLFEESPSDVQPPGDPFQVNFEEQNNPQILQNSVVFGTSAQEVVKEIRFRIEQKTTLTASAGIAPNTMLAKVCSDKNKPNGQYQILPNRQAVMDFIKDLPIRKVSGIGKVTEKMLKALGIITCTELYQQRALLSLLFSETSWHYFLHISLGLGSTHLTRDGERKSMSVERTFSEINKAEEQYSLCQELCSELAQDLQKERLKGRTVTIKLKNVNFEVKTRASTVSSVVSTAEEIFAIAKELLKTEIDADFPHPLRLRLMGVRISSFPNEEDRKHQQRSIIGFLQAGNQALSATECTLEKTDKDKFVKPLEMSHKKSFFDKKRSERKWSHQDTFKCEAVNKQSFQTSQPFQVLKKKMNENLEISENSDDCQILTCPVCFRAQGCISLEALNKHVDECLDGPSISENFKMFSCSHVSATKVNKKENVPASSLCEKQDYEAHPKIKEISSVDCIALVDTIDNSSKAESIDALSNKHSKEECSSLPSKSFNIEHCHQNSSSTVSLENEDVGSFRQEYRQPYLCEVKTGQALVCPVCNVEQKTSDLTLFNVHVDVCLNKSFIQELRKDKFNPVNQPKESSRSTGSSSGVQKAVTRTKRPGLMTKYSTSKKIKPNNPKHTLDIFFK
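First, compounds were pin-transferred onto 10 nM Pol kappa. After 15 min at room temperature, substrate was added to 50 nM final. Fluorescence was then measured kinetically at 0 and 10 min.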
* hit, by the source's call; ! = not confirmed by another sample; [ ] = remark or other dose. An excerpt weighted towards active compounds, which were near 2.9% of everything screened. Unless noted, the call rests on the fitted dose curve; in most records, active means well fitted inhibition curve with a large enough effect; inconclusive means small, poorly fitted or top-dose-only effect, or another doubt; inactive means no such curve, though single readings can be large or run the other way.

CC(=O)Nc1ccccc1O was read as Pol eta inh -17%, PI5P4Ka inh 0, ALOX12 inh -3%, Pol iota inh 18%, Pol beta inh 5% and Pol kappa inh -8%.
For COc1ccccc1CNc1ccnc(-c2ccc(N(C)C)cc2)n1 the results were ALOX12 inh 25µM* and Pol kappa inh inconclusive.
Screening CCCNC(=O)Nc1cccc(C(N)=O)c1C returned ALOX12 inh 53%.
For Nc1nccnc1C(=O)NCc1ccc(-n2cccn2)nc1 the results were ALOX12 inh 0%.
CCCn1c(SCC(=O)N2CCc3ccccc3C2)nc(O)cc1=O was read as Pol eta inh 6%, PI5P4Ka inh 2, ALOX12 inh -4%, Pol iota inh 10µM* and Pol kappa inh inconclusive.
For Cc1nc2ccccc2n1CCc1nc2c3ccccc3nc(SCC(=O)NCc3ccco3)n2n1 the results were Pol eta inh inconclusive, PI5P4Ka inh 8, ALOX12 inh -26%, Pol iota inh inconclusive, Pol beta inh 40µM* and Pol kappa inh -7%.
CC(C)(C)N(CC#CCC(O)(c1ccccc1)c1ccccc1)CCO was read as Pol eta inh -7%, PI5P4Ka inh 0, ALOX12 inh 7.9µM*, Pol iota inh 19%, Pol beta inh 0% and Pol kappa inh 6%.
COC[C@@H]1CN(S(=O)(=O)c2ccc(F)cc2F)C[C@H]1C(N)=O was read as ALOX12 inh 25%.
Screening Cc1cc(C(=S)N2CCOCC2)c(C)n1-c1ccc(Cl)cc1 returned Pol eta inh -15%, PI5P4Ka inh -24, ALOX12 inh 20µM*, Pol iota inh 4%, Pol beta inh 1% and Pol kappa inh -17%.
`O=C(Nc1ccccc1)Nc1ccc(NC(=O)c2ccccc2O)cc1` gave Pol eta inh 3%, PI5P4Ka inh 0, ALOX12 inh 0%, Pol iota inh -27%, Pol beta inh 32µM* and Pol kappa inh -10%.
For COc1ccc(OC)c(NC(=O)c2cc(-c3ccc(C)cc3O)n[nH]2)c1 the results were Pol eta inh -10%, ALOX12 inh 0%, Pol iota inh 7%, Pol beta inh inconclusive and Pol kappa inh -4%.
For CCOC(=O)Cc1csc(SC(C)C(=O)Nc2ccc(NC(C)=O)cc2)n1 (centres undefined) the results were Pol eta inh -19%, PI5P4Ka inh -1, ALOX12 inh 0%, Pol iota inh 2%, Pol beta inh 89µM* and Pol kappa inh 0%.
O=C(Nc1ccccc1)c1cc(-c2ccncc2)nc2ccccc12 was read as ALOX12 inh 8%.
Screening CN(C)/C=C1\SC(=S)N(c2ccc(F)cc2)C1=O returned Pol eta inh -10%, PI5P4Ka inh -6, ALOX12 inh inconclusive, Pol iota inh -5%, Pol beta inh 1% and Pol kappa inh -8%.
Screening O=C(Cc1ccccc1)Nc1cccc([N+](=O)[O-])c1 returned Pol eta inh 9%, PI5P4Ka inh 0, ALOX12 inh -9%, Pol iota inh -4%, Pol beta inh -8% and Pol kappa inh 0%[60.1 µM].
CC(NC(=O)C1CCN(c2ccc(C#N)cn2)CC1)c1ccc(F)c(F)c1 (centres undefined) was read as ALOX12 inh 6%.
`O=C1OC2(CCCCC2)CC2=C1C1O[C@](c3ccsc3)(Cc3c1ccc1ccccc31)O2` gave Pol beta inh 10µM*.
Screening O=C(CCl)N(c1ccccc1)c1c[nH]c2ccccc12 returned Pol eta inh 14µM*, PI5P4Ka inh -3, ALOX12 inh 0%, Pol iota inh 19%, Pol beta inh -15% and Pol kappa inh -11%.
Screening CO[C@@]1(NC(=O)Cc2cccs2)C(=O)N2C(C(=O)O)=C(COC(N)=O)CSC21 (some centres undefined) returned Pol kappa inh 32µM*.
Screening Cc1ccc(S(=O)(=O)N(C)CC(=O)Nc2nc3ccccc3s2)cc1 returned Pol eta inh 0%, PI5P4Ka inh -2, ALOX12 inh -18%, Pol iota inh 6%, Pol beta inh -17% and Pol kappa inh -25%.
Cc1sc2ncnc(N3CCN(Cc4ccccc4)CC3)c2c1-c1ccccc1 was read as Pol eta inh -23%, PI5P4Ka inh 4, ALOX12 inh -26%, Pol iota inh 89µM*, Pol beta inh -1% and Pol kappa inh inconclusive.
`CCCCCNC(=O)c1nccnc1N` gave ALOX12 inh 15%.
For S=c1[nH]nc(-c2ccc(Cl)cc2Cl)n1-c1ccc(Cl)cc1 the results were Pol eta inh -7%, PI5P4Ka inh -5, ALOX12 inh 13µM*, Pol iota inh 13%, Pol beta inh 14% and Pol kappa inh 2%.
CCCCN(CCCC)S(=O)(=O)c1ccc(NC(=O)Cc2cccs2)cc1 was read as Pol eta inh 79µM*, ALOX12 inh inconclusive, Pol iota inh 50µM*, Pol beta inh inconclusive and Pol kappa inh inconclusive.
O=C(N/N=C/c1ccc(Br)s1)c1cccc(Cl)c1 was read as ALOX12 inh 10%.
CCOc1ccc(-c2nnc(SCC(=O)Nc3ccc4c(c3)c3ccccc3n4CC)n2N)cc1 was read as Pol eta inh inconclusive, PI5P4Ka inh -5, ALOX12 inh -61%, Pol iota inh 50µM*, Pol beta inh 40µM* and Pol kappa inh -37%.
`O=C(Nc1cccnc1)Nc1ccc(Br)cc1Cl` gave Pol eta inh -2%, ALOX12 inh 16µM*, Pol iota inh 8%, Pol beta inh 5% and Pol kappa inh -7%.
Screening O=C(/C=C/c1ccco1)NCCc1c[nH]c2ccccc12 returned ALOX12 inh -26%.
Cc1ccc2c(c1)c1ccc3c(c1n2C)C(=O)C=CC3=O was read as Pol eta inh -17%, PI5P4Ka inh -74*, ALOX12 inh 1.1µM*, Pol iota inh inconclusive, Pol beta inh 1% and Pol kappa inh -19%.
COc1ccc(/C(O)=C2/C(=O)C(=O)N(CCCN3CCOCC3)C2c2ccc(C)cc2)cc1 (centres undefined) was read as Pol eta inh -8%, PI5P4Ka inh -5, ALOX12 inh inconclusive, Pol iota inh 10%, Pol beta inh 5% and Pol kappa inh 9%.
For COCCN1CCOc2nc(-c3ccc(Oc4ccccc4)cc3)ncc2C1=O the results were ALOX12 inh -27%[176 µM].

Source: PubChem
